A selection: hits, their analogues and other compounds. The true share with any hit is near 5.9%.
KB-V1 MDR tox: kills drug-selected multidrug resistant KB-V1 cells; actives 3.4% (n = 400,000); KB-V1 MDR cells viability, CellTiter-Glo, 72 h; Potency, µM (highest dose often 46.1 µM), actives largely listed as cytotoxic; further: on the % scale 0 is the no-effect control and ±100 the full control effect; nearly all actives have a fitted effect of over 60% in size
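Cells of the MDR subline KB-V1 are plated, dosed with compound at multiple concentrations, and incubated 72 h at 37 degrees C; CellTiter-Glo is then added and luminescence read after 10 min.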
KB-3-1 tox: kills parental KB-3-1 adenocarcinoma cells; actives 1.4% (n = 400,000); Potency, µM (series often up to 46.1 µM), most hits filed as cytotoxic; AID 1347075; KB-3-1 viability, CellTiter-Glo ATP luminescence, 72 h; further: on the % scale 0 is the no-effect control and ±100 the full control effect; nearly all actives have a fitted effect of over 60% in size
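Cytotoxicity measured as CellTiter-Glo luminescence after 72 h at 37 C. Compound titrations were pinned onto drug-naive KB-3-1 parental adenocarcinoma cells grown in DMEM with 10% FBS, and normalized data fitted to concentration-response curves.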
ATXN2 expr inh: reduces ATXN2 reporter expression in HEK-293 cells; HEK-293 ATXN2-luciferase reporter, luminescence, 24 h; Potency, µM (series often up to 57 µM), for inactives: at the top dose activity change, negative = inhibition, hits mostly inhibitors; actives 0.72% (n = 360,000); further: on the % scale 0 is the no-effect control and ±100 the full control effect; nearly all actives have a fitted effect of over 55% in size
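qHTS (up to 57 uM final) was run with 24 h compound exposure of reporter cells at 37 °C. Each well was multiplexed: SteadyGlo luminescence measured ATXN2-luciferase expression after a fluorogenic Gly-Phe-AFC viability readout (25 uM final).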
HepG2 viability: kills HepG2 cells in TGF-b inhibitor counter-screen. HepG2 CAGA-GFP viability, ATP luminescence, 18 h. Potency, µM (highest dose often 46.1 µM), without a hit: at the highest dose activity change, negative = cytotoxicity, hits mostly cytotoxic. AID 588856. actives 0.76% (n = 410,000)
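HepG2 CAGA-GFP cells (1000/well, DMEM with 1% FBS) received compound, then TGF-beta at 500 pg/mL final, and were incubated 18 hours at 37 degrees C. Viability was read by CellTiter-Glo luminescence. Media-only wells were set as complete cell-killing and DMSO as no toxicity.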
TGFb inhibitor: TGF-b pathway inhibition. actives 1.2% (n = 410,000). HepG2 CAGA-GFP TGF-b/SMAD3 reporter, GFP fluorescence, 18 h; TGF-beta stimulated, 500 pg/mL final. Potency, µM (series often up to 46.1 µM), for the others: at the top dose activity, negative = inhibition, actives largely listed as inhibitors; further: on the % scale 0 is the no-effect control and ±100 the full control effect; nearly all actives have a fitted effect of over 65% in size
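First, reporter cells (HEPG2 CAGA-GFP) rested 2 h at 37 degrees C. Next, compounds were pinned in and TGF-beta added to 500 pg/mL final. After 18 h, GFP was imaged per cell and summed per well.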
ATXN viability: reduces viability in counter-screen for ATXN expression inhibitors; S2 cells (HEK-293 line with an ATXN2-luciferase reporter) viability, CellTiter-Fluor protease fluorescence, 24 h; Potency, µM (doses to about 56.7 µM), actives largely listed as cytotoxic; actives 0.49% (n = 400,000); AID 651635; further: nearly all actives have a fitted effect of over 40% in size
Numbers without * were called inactive; i = inactive; ? = inconclusive; / = no result given. The call rests on the fitted dose curve; in most records, active means well fitted curve in the direction sought with a large enough effect; inconclusive means small, poorly fitted or top-dose-only effect, or another doubt; inactive means no such curve, though single readings can be large; an effect the other way counts as inactive or inconclusive. Potency means the concentration at half of the fitted maximal effect.

SMILES	KB-V1 MDR tox	KB-3-1 tox	ATXN2 expr inh	HepG2 viability	TGFb inhibitor	ATXN viability
Cc1cc(C)cc(C(=O)OCC(=O)Nc2cccc(S(=O)(=O)NC3=NCCCCC3)c2)c1	16µM*	?	-3%	-9%	?	i
Cc1ccc2oc(-c3ccc(C)c(NC(=O)COc4ccc(Cl)cc4C)c3)nc2c1	i	?	/	-18%	27%	/
COc1ccccc1N1CCN(c2ccc(=O)n(CC(=O)NCc3ccc(F)cc3)n2)CC1	i	i	-11%	-3%	-4%	i
Cc1cc(N2CCN(C)CC2)nc2ccc(NC(=S)NCCCN3CCc4ccccc4C3)cc12	i	i	32µM*	-23%	-6%	18µM*
Cc1cccc[n+]1CC(=O)/C=C1\N(C)c2ccccc2C1(C)C	i	4.1µM*	-20%	-14%	?	?
Cc1ccc(-c2cn3cccnc3n2)cc1NC(=O)c1c(-c2ccccc2Cl)noc1C	4.6µM*	12µM*	-16%	-19%	-22%	i
Cc1ccc(-c2onc(C)c2C)cc1S(=O)(=O)NC1CCC(C)CC1 (stereo not given)	/	/	/	-36%	10µM*	/
Cc1c(C(=O)NCc2ccccc2Cl)sc2nc[nH]c(=O)c12	i	i	/	-1%	0%	/
CC1=CC(C)(C)N(C(=O)c2ccc(F)cc2)c2cc3c(cc21)OCO3	13µM*	21µM*	-7%	-16%	-3%	i
CCOc1ccc(C2N3CC4(C(C)C)CN2CC(C(C)C)(C3)C4=O)cc1OC (stereo not given)	i	i	8%	-1%	-1%	i
CCOc1ccc(NCc2nnc(SCc3ccc(Cl)cc3)n2-c2ccccc2)cc1	4.6µM*	?	-28%	-19%	?	i
CCN(CC)C(=O)CSc1nnc2nnc3cc(C)ccc3n12	21µM*	i	-17%	-7%	-14%	i
O=C(c1cc(COc2ccc3ncccc3c2)on1)N1CCCC1	?	?	15%	-17%	16%	i
COc1ccc(Oc2nc3c(c(=O)n(Cc4ccccc4Cl)c(=O)n3C)n2C)cc1	?	?	3%	-14%	-7%	i
COc1ccc(NC(=O)c2ccc3c(=O)n4nc(Nc5ccccc5C)sc4nc3c2)cc1Cl	i	i	-16%	-9%	9%	i
O=c1c2oc3ccccc3c2n(Cc2ccccc2F)c(=O)n1Cc1ccco1	i	i	3%	10%	1%	i
Cc1ccc(NC(=O)c2cc(=O)c3ccccc3o2)cc1S(=O)(=O)N1CCOCC1	16µM*	i	/	-1%	-18%	i
COC(=O)c1c(NC(=S)Nc2cc(OC)c(Cl)cc2OC)sc2c1CCCCC2	21µM*	i	-1%	-30%	-5%	i
COc1ccccc1NC(=O)CN(C)S(=O)(=O)c1cc(C)ccc1OC	21µM*	i	-13%	-12%	-1%	i
O=C(CN1N=C(c2ccccc2)CCC1=O)NCc1ccccc1	i	i	7%	-11%	-3%	i
CCn1c(SCC(=O)Nc2cc(Cl)ccc2OC)nc2c([nH]c3ccccc32)c1=O	i	i	7%	-1%	40%	i
CCOC(=O)N1CCC(NC(=O)c2ccc3c(c2)N(Cc2ccc(Cl)cc2)C(=O)c2ccccc2S3(=O)=O)CC1	i	i	17%	-8%	?	i
COCCn1c(SCCCC(=O)c2ccc(Br)cc2)nnc1-c1ccncc1	2.6µM*	10µM*	-21%	-2%	-29%	i
O=C(NCCCn1ccnc1)c1cn(-c2ccccc2)nc1-c1ccc(F)cc1	i	i	9%	-53%	?	i
O=C(NC1CCCC1)c1ccc(CSc2nc3cccnc3n2Cc2ccccc2F)cc1	i	i	?	-36%	?	?
SMILES	KB-V1 MDR tox	KB-3-1 tox	ATXN2 expr inh	HepG2 viability	TGFb inhibitor	ATXN viability
O=C1CCCC2=C1C1(CCS(=O)(=O)C1)N=C(Nc1nc3ccccc3o1)N2 (stereo not given)	i	i	/	/	/	/
CNS(=O)(=O)c1cn(CC(=O)N2CCN(c3ccc(Cl)cc3)CC2)cc1S(=O)(=O)NC	i	i	/	-10%	0%	/
c1ccc(-c2nc(N3CCN(c4ccccc4)CC3)nc(-n3ccnc3)n2)cc1	23µM*	?	-25%	-4%	-2%	i
Cc1cc(=O)n2[nH]c(=O)c(N=Nc3ccccc3)c2[nH]1	i	i	3%	-30%	0%	?
COc1cc(CNC(=O)Nc2nc(C(N)Cc3ccc(Cl)cc3)cs2)cc(OC)c1OC (stereo not given)	i	?	?	18µM*	?	25µM*
CCn1c(C)c(P(c2ccccc2)c2ccccc2)[n+]2ccccc12	i	9.2µM*	?	1%	3%	?
CCC1CCCCN1S(=O)(=O)c1ccc(C(=O)Nc2nnc(-c3cccs3)o2)cc1 (stereo not given)	5µM*	?	?	-32%	?	i
N#CN=c1snc(-c2ccccc2)n1-c1ccc(Br)cc1	i	?	/	0%	-6%	/
CCn1cc([N+](=O)[O-])c(C(=O)N2N=C(c3ccc4ccccc4c3)CC2c2ccccc2O)n1 (stereo not given)	i	?	?	-75%	14µM*	?
CN(Cc1ccccc1)C(=O)c1nc[nH]c1C(=O)N1CCN(c2ccccc2)CC1	i	i	15%	0%	2%	i
CCC1CN(CCNC(=O)c2cccc(C(=O)OC)c2)Cc2cc(OC)ccc2O1 (stereo not given)	/	/	/	/	/	i
CC[Si](CC)(CC)O[C@H]([C@@H](C)COCOC)[C@@H](C)COCc1ccc(OC)cc1	/	/	/	2%	-4%	/
Cc1nnc(N2CCC(C(=O)NCCC(C)C)CC2)c2nn(-c3ccc(Cl)cc3)c(C)c12	i	i	-11%	-4%	?	i
COc1ccc(-n2nc3c(N4CCCC(C(=O)NCc5ccc(C)cc5)C4)nnc(C)c3c2C)cc1 (stereo not given)	i	i	?	-46%	-24%	/
Cc1ccc(CN2CCCCC2C(=O)Nc2ccc(Oc3cccnc3)cc2)o1 (stereo not given)	8.2µM*	5.2µM*	-19%	-12%	0%	?
OC(CNCCc1ccc(Cl)cc1)COc1ccc2ccccc2c1 (stereo not given)	i	i	-1%	-102%	?	i
Cc1cc(NS(=O)(=O)c2ccc(NC(=S)NC(=O)c3ccc(C(C)(C)C)cc3)cc2)no1	23µM*	i	10%	-29%	?	i

Source: PubChem BioAssay (National Center for Advancing Translational Sciences (NCATS))
